Compound activity as filed in PubChem BioAssay.
The sample as a whole holds a higher share of hits than the screen did.
Pf Dd2 growth: blocks in vitro growth of P. falciparum Dd2; P. falciparum Dd2 growth, SYBR Green, 72 h; Potency, µM (series often up to 28.9 µM), for the others: top-dose activity, negative = inhibition, most hits filed as inhibitors; actives 4.3% (n = 120,000); active means well fitted inhibition curve with a large enough effect;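 further: plate controls were DMSO vehicle for no effect and reference drug for full effect; nearly all actives have a fitted effect of over 65% in size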
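Infected erythrocytes (Dd2, 0.3% parasitemia, 2.5% hematocrit final) are added to compound in RPMI-1640/Albumax II medium, grown 72 h at 37C in low oxygen, then lysed with saponin/Triton-X containing SYBR Green and read by fluorescence.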
* hit, by the source's call; i = inactive; [ ] = another dose, or the depositor's remark. Potency means the concentration at half of the fitted maximal effect.

SMILES	Pf Dd2 growth
Cc1ccc(OCC(=O)Nc2c(C(=O)c3ccccc3)oc3ccccc23)cc1C	30.7%
O=C(CSc1nc2c([nH]c3ccccc32)c(=O)n1-c1ccccc1)Nc1ccccc1C(F)(F)F	27.7%
NC(=O)C1(C(=O)N2CCc3cc(S(=O)(=O)Nc4cccnc4)ccc3C2)CC1	3.5%
COCC(=O)NC1CCC12CCN(C(=O)c1ccc3ccccc3n1)CC2 (stereo not drawn)	i
O=C(Nc1ccc(=O)n2c1[C@@H]1C[C@@H](CN(S(=O)(=O)c3ccccc3)C1)C2)c1ccc2c(c1)OCO2	-27.5%
Cc1ccc(NC(=O)C2CCN(S(=O)(=O)c3cccc4nonc34)CC2)cc1C	12.1%
Cc1ccncc1C(=O)N1CCC(N2CC(OCC3CC3)C23CCCCC3)CC1 (stereo not drawn)	-18.3%
Cc1ccc(CN2CCSc3ccc(C(=O)N4CCN(c5ccc(Cl)cc5)CC4)cc32)cc1	8.91µM*
CCN1CC(NC(=O)c2cccc(S(=O)(=O)N(C)CCO)c2)CC1=O (stereo not drawn)	-14.0%
COc1ccc(CN2C(=O)[C@@H]3C[C@@H](CN3C)Oc3ccccc32)cc1	i
Cc1cccc(-n2ncc(C(=O)N3CCN(c4ccc(C)cc4C)CC3)c2C2CCN(C(=O)OC(C)(C)C)CC2)c1	-25.4%
O=C(Nc1cc(F)c(F)c(F)c1)N1CC2CC(C1)[C@H]1CCCC(=O)N1C2 (stereo partly drawn)	8.2%
CC(=O)N1CCc2c(sc3c2c(=O)n(Cc2ccccc2)c(=O)n3Cc2cc(C)ccc2C)C1	-15.9%
Cc1nc(C2CC(NC(=O)c3cnc(N)nc3C(F)(F)F)C2)cc(=O)[nH]1 (stereo not drawn)	-3.5%
O=C1Nc2ccccc2CC12CCN2Cc1ccsc1 (stereo not drawn)	i
COc1cc(-c2ccnc3nc(CC(C)C)nn23)cc(OC)c1OC	i
CCC1Oc2ccc(NC(=O)c3ccccc3F)cc2CN(CCc2ccc(OC)c(OC)c2)C1=O (stereo not drawn)	1.78µM*
Cc1ccccc1CSCc1ccc(C(=O)NCCc2ccccc2)o1	19.9%
COCCN1C(=O)[C@H]2CN(Cc3cccc(C)c3)C[C@H]2C1=O	-23.9%
Cc1nc(N2CCC(NC(=O)Cc3cccs3)CC2)cc(C(F)(F)F)n1	i
COc1cc(OC)c(NC(=O)C(C)n2c(=O)cc(-c3ccccc3)c3c(C)nn(C)c32)cc1Cl (stereo not drawn)	10µM*
N#Cc1cccc(NC(=O)N2CCC[C@@H](O)[C@H](NC(=O)c3ccc(OCc4ccc(F)cc4)cc3)C2)c1	5.01µM*
Cc1ccccc1CCC1CCCN(C(=O)CCc2cnccn2)C1 (stereo not drawn)	i
O=C(CC[C@H]1NC(=O)c2ccccc2NC1=O)Nc1n[nH]c(Cc2ccc(F)cc2)n1	5.1%
Fc1ccc(-c2cc(CC3(NCc4ccco4)COC3)no2)cc1	13.3%[44.1 µM]
SMILES	Pf Dd2 growth
Cc1cc(SCC(=O)Nc2ccc(Cl)cc2)nc2ccccc12	i
Cc1ccc(CN(C)C2CCc3nn(C)c(=O)n3CC2)nc1 (stereo not drawn)	34.7%
O=C(N[C@@H]1C[C@H](Cn2cc(C3CC3)nn2)[C@@H](O)[C@H]1O)c1ccc2c(c1)OCO2	i
O=C(Cc1c[nH]c2ncc(-c3ccc4c(c3)OCO4)cc12)N1CCOCC1	1.7%[44.1 µM]
CCC(C)NC(=O)C1COC2(CCN(C(=O)CC(C)(C)C)CC2)N1C(=O)c1cccc(C)c1 (stereo not drawn)	i
CCC1(C2CCN(C(=O)CCc3ccccc3)CC2)NC(=O)N(CCc2scnc2C)C1=O (stereo not drawn)	-15.9%
COc1ccccc1Cn1cc(C(=O)c2ccc(Cl)cc2)c(=O)c2ccccc21	i
CCS(=O)(=O)N1C[C@@H]2CN(Cc3ncc[nH]3)C[C@]2(C(=O)O)C1	-5.3%
CC(C)(C)OC(=O)N1CCC(c2c(C(=O)NCCN3CCOCC3)cnn2-c2cccc(Cl)c2)CC1	10µM*
CC(C)Nc1nc2c(-c3cccc(Br)c3)nnn2c2ccccc12	i
Cc1ccccc1CC(=O)N1C[C@@H](COc2ccccc2)[C@H](C(N)=O)C1	-11.4%
O=C(NCCN1CCOCC1)C1CCCN(C2CCN(Cc3ccncc3)CC2)C1 (stereo not drawn)	-15.2%
Cc1ccc(NC(=O)N2CCN(c3nnnn3-c3cccc(C(F)(F)F)c3)CC2)cc1F	7.94µM*
Cc1ccc2nc(N3CCC(C(=O)N4CCN(c5cccc(C)c5C)CC4)CC3)[nH]c2c1	-6.6%
COc1ccccc1N=c1scc(-c2ccc(S(=O)(=O)N3CCCC3)cc2)n1C	10µM*
COCCNC(=O)c1ccc2c(c1)N(Cc1cccc(Cl)c1)C(=O)c1ccccc1S2=O (stereo not drawn)	21.8%
COc1ccc(-c2nc(C3CC3)nc3c2CCN(CC2CC2)CC3)cc1	-10.6%
c1cncc(Nc2cc3c(cn2)CN(Cc2ccc4[nH]ccc4c2)CCN3)c1	2.82µM*
CC(=O)N1CC2(CCCCN2Cc2ccc(Cl)cc2)Cc2ccccc21 (stereo not drawn)	4.0%
Cc1cnc(-c2cccnc2)n1CCN	2.4%
O=C(c1ccc2c(c1)CC(=O)N2Cc1ccccc1)N1CCN(C2CCCCC2)CC1	1.41µM*
Fc1ccccc1-c1nnc([C@H]2CCN(Cc3ccccc3)C2)o1	i
COc1ncc(-c2n[nH]c3c2CC(=O)N(c2ccccc2)C3)cn1	14.0%[44.1 µM]
CCOc1ccccc1CNC(=O)c1cc2cn(C(C)C)cc2s1	-11.8%
O=C(NCCCN1CCN(c2ccccc2F)CC1)c1cc2c(Cl)nc3ccccc3c2s1	2.82µM*
SMILES	Pf Dd2 growth
COC(=O)c1cccc(-c2nc(C3CC(=O)N(c4ccc(F)c(Cl)c4)C3)no2)c1 (stereo not drawn)	69.0%
CN(CC1CCOCC1)C(=O)c1ccsc1	-3.4%
CC(=O)Nc1ccc(C2(C(=O)NCc3ccc(F)cc3F)CCCCC2)cc1	4.0%
COC(=O)[C@@H]1Cc2c([nH]c3ccccc23)[C@H]2C[C@H](NCCO)C[C@@H](c3ccccc3)N21	i
Cc1ccc(-n2ncc(C(=O)N3CCc4ccccc4C3)c2C2CCN(C(=O)OC(C)(C)C)CC2)cc1C	-2.2%
COc1ccc(-c2cc(N3CCC(NC(=O)c4ccc5cc[nH]c5c4)CC3)n[nH]2)cc1	-11.7%
CN(Cc1ccccc1)Cc1cn(C[C@H]2O[C@@H](CC(=O)N3CCCC3)[C@H](O)[C@@H]2O)nn1	11.7%[44.1 µM]
Cc1noc(C)c1CN1C[C@@H]2C(C(=O)Nc3ccccc3)=NO[C@@H]2C1	42.5%[44.1 µM]
CCn1nccc1C(=O)N1CC(Oc2ccccc2-c2nc(CCOC)no2)C1	4.47µM*
NC(=O)C1CCN(CC[C@H]2CN(C(=O)c3ccc(C(F)(F)F)cc3)CC[C@H]2CC(=O)O)CC1	21.8%
COc1ccc(C(=O)NCC(=O)N2CCCCCCNC(=O)CC2c2ccccc2)c(OC)n1 (stereo not drawn)	8.91µM*
COc1ccc(-c2nc(C3CC3)nc3c2CCN(Cc2ccc(F)cc2)CC3)cc1	7.08µM*
CCOC(=O)c1ccc2c(c1)N(Cc1cc(C)ccc1C)C(=O)c1ccccc1S2(=O)=O	i
CCc1nc2c(NS(=O)(=O)c3cccnc3)cccn2n1	-7.8%
Cn1ccc(C(=O)N2CCC(N3CCCC(C(=O)N4CCCC4)C3)CC2)n1 (stereo not drawn)	11.2%
CCOc1ccc(S(=O)(=O)N(CC(=O)NCc2ccccc2OC)c2ccccc2)cc1	8.6%
